PubChem BioAssay AID1347420 (Sanford-Burnham Center for Chemical Genomics, 2020)
In all, about 1,300 compounds went through this assay and about 980 (75%) were called active. Another 4% or so got no clear call; they are omitted. Some of the results follow.

target: Sulfhydryl oxidase 1 (Homo sapiens) (UniProt O00391); assay: inhibition of human sulfhydryl oxidase QSOX1 – biochemical, HyperBlu H2O2 luminescence, HTS, primary screen (AID 1347420); details: recombinant QSOX1, HyperBlu H2O2 luminescence; at 12.5 µM; active compounds read high; active = any value above zero; also: values above 100% were filed as inconclusive
Sequence (O00391 whole entry, looked up): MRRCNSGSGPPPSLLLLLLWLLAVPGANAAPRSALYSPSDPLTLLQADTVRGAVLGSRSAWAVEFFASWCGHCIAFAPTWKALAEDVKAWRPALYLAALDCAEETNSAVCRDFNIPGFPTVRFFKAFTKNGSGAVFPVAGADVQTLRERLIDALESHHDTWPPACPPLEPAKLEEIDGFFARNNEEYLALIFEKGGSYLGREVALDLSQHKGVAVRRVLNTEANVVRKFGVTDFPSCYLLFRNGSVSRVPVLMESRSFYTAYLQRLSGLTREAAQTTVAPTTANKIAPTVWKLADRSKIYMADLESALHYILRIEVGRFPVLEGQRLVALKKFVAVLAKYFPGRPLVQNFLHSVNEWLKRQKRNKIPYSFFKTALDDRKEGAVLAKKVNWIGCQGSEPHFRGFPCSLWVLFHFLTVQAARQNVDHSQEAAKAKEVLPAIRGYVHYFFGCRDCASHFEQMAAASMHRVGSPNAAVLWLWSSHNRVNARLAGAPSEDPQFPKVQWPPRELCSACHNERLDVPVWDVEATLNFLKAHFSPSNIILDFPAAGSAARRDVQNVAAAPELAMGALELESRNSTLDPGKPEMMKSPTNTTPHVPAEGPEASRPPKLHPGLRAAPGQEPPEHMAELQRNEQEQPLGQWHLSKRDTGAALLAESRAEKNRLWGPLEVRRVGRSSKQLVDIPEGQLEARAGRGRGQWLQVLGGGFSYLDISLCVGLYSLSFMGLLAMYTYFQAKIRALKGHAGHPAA

**Q.** `CN(C)c1nc(N)c(C(=O)N=C(N)N)nc1Cl` was tested. Which inhibition did it give?
**A.** The inhibition was 10.2% (active).

**Q.** With `Fc1ccc(C(c2ccc(F)cc2)N2CCN(C/C=C/c3ccccc3)CC2)cc1` as the compound, how does the inhibition read?
**A.** Its inhibition is 5.6% (active).

**Q.** How did the inhibition turn out when `OC[C@H]1O[C@@H](n2cnc3c(NC4CCCC4)ncnc32)C(O)[C@H]1O` (some centres undefined) was run?
**A.** The inhibition was 4% (active).

**Q.** `CC(CCc1ccc(O)cc1)NCCc1ccc(O)c(O)c1` (centres undefined) was tested. Which inhibition did it give?
**A.** The inhibition was 83.4% (active).

**Q.** With `CC(C)(C)NCC(O)c1cc(O)cc(O)c1` (centres undefined) as the compound, how does the inhibition read?
**A.** Its inhibition is 3% (active).

**Q.** With `O=C(c1cc(O)c(O)c([N+](=O)[O-])c1)c1ccccc1F` as the compound, how does the inhibition read?
**A.** The inhibition was 83.5% (active).

**Q.** Which inhibition does the source give for `CCN1CCC[C@H]1CNC(=O)c1cc(S(N)(=O)=O)ccc1OC` here?
**A.** Its inhibition is 1% (active).

**Q.** For `O=C(O)c1cccnc1Nc1cccc(C(F)(F)F)c1`, which inhibition is on record?
**A.** The inhibition was 3.2% (active).

**Q.** How did the inhibition turn out when `Cc1ccc2c(c1)C(N1CCN(C)CC1)=Nc1cccnc1N2` was run?
**A.** The inhibition was 42.7% (active).

**Q.** Which inhibition does the source give for `N[C@@H]1CONC1=O` here?
**A.** The inhibition was -0.9% (inactive).

**Q.** How did the inhibition turn out when `c1ccc(CN2CCC3(CCCc4ccccc43)CC2)cc1` was run?
**A.** Its inhibition is -10.4% (inactive).

**Q.** For `CSc1ccc(C(=O)c2[nH]c(=O)[nH]c2C)cc1`, which inhibition is on record?
**A.** The inhibition was -9% (inactive).

**Q.** For `CCCCCC(O)c1cccc(OCc2ccc3ccccc3n2)c1` (centres undefined), which inhibition is on record?
**A.** Its inhibition is -4.5% (inactive).

**Q.** Which inhibition does the source give for `CN(C)C(N)=NCCC[C@H](N)C(=O)O` here?
**A.** The inhibition was -1.4% (inactive).

**Q.** How did the inhibition turn out when `NC(N)=NC(N)=Nc1ccccc1` was run?
**A.** The inhibition was 6% (active).

**Q.** With `C[C@@H](O)[C@H]1C(=O)N2C(C(=O)O)=C(SCCN=CN)C[C@H]12` as the compound, how does the inhibition read?
**A.** The inhibition was 17.6% (active).

**Q.** With `CC(C)C[C@H](NC(=O)[C@@H](O)[C@H](N)Cc1ccccc1)C(=O)O` as the compound, how does the inhibition read?
**A.** The inhibition was 0.9% (active).

**Q.** With `O=C(O)CCC(=O)N1CCCC1C(=O)O` (centres undefined) as the compound, how does the inhibition read?
**A.** The inhibition was -11.1% (inactive).

**Q.** With `OC(CN1CCN(c2cccc(Cl)c2)CC1)C(c1ccccc1)c1ccccc1` (centres undefined) as the compound, how does the inhibition read?
**A.** Its inhibition is 17.3% (active).

**Q.** `COC(=O)c1c(C)[nH]c(C)c1C(=O)c1ccccc1Cc1ccccc1` was tested. Which inhibition did it give?
**A.** The inhibition was -0.5% (inactive).

**Q.** Which inhibition does the source give for `CC1CN(S(=O)(=O)c2cccc3cnccc23)CCN1` (centres undefined) here?
**A.** The inhibition was 4.9% (active).

**Q.** `CCC1(c2ccccc2)C(=O)NCNC1=O` was tested. Which inhibition did it give?
**A.** Its inhibition is -13.9% (inactive).

**Q.** For `CC(=O)N[C@H](C(=O)O)C(C)(C)SN=O`, which inhibition is on record?
**A.** Its inhibition is 10.5% (active).

**Q.** `CNCCNS(=O)(=O)c1cccc2cnccc12` was tested. Which inhibition did it give?
**A.** Its inhibition is 3.8% (active).

**Q.** How did the inhibition turn out when `CNCCCC12CCC(c3ccccc31)c1ccccc12` was run?
**A.** The inhibition was 1.9% (active).

**Q.** `COc1cc2ncnc(Nc3cccc(Cl)c3)c2cc1OC` was tested. Which inhibition did it give?
**A.** The inhibition was 0.4% (active).

**Q.** With `Cc1cc(Cn2cnc3c2C[C@@H](C(=O)O)N(C(=O)C(c2ccccc2)c2ccccc2)C3)ccc1N` as the compound, how does the inhibition read?
**A.** The inhibition was 29.8% (active).

**Q.** For `CC(C)NCC(O)c1cc(O)cc(O)c1` (centres undefined), which inhibition is on record?
**A.** The inhibition was 8.3% (active).

**Q.** `Clc1ccc(N2CCN(Cc3c[nH]c4ncccc34)CC2)cc1` was tested. Which inhibition did it give?
**A.** Its inhibition is 12.6% (active).

**Q.** How did the inhibition turn out when `NC(=S)c1ccc[n+]([C@@H]2O[C@@H](COP(=O)([O-])OP(=O)(O)OC[C@H]3O[C@@H](n4cnc5c(N)ncnc54)C(OP(=O)(O)O)[C@H]3O)C(O)C2O)c1` (some centres undefined) was run?
**A.** The inhibition was 4.8% (active).

**Q.** With `CCN(CC)CCNC(=O)c1ccc(N)cc1` as the compound, how does the inhibition read?
**A.** The inhibition was 7.8% (active).

**Q.** `O=c1cc(O)cc(/C=C/c2ccc(O)c(O)c2)o1` was tested. Which inhibition did it give?
**A.** Its inhibition is 84.2% (active).

**Q.** How did the inhibition turn out when `N[C@H]1CONC1=O` was run?
**A.** Its inhibition is 3.7% (active).

**Q.** With `O=C(O)/C=C/c1cnc[nH]1` as the compound, how does the inhibition read?
**A.** Its inhibition is 10.6% (active).

**Q.** Which inhibition does the source give for `CC1CCN=C(N)S1` (centres undefined) here?
**A.** Its inhibition is 29.6% (active).

**Q.** For `CC[C@@H](CO)Nc1nc(NCc2ccccc2)c2ncn(C(C)C)c2n1`, which inhibition is on record?
**A.** Its inhibition is 24.9% (active).

**Q.** For `Cc1cc2c(C(C)C)c(O)c(O)c(C=O)c2c(O)c1-c1c(C)cc2c(C(C)C)c(O)c(O)c(C=O)c2c1O`, which inhibition is on record?
**A.** Its inhibition is 74.3% (active).

**Q.** How did the inhibition turn out when `O=C1N(c2ccccc2)c2ccccc2C1(Cc1ccncc1)Cc1ccncc1` was run?
**A.** Its inhibition is 7.6% (active).

**Q.** With `Nc1ccc(S(=O)(=O)Nc2ccnn2-c2ccccc2)cc1` as the compound, how does the inhibition read?
**A.** The inhibition was 27.9% (active).

**Q.** For `CCN(Cc1ccncc1)C(=O)C(CO)c1ccccc1` (centres undefined), which inhibition is on record?
**A.** Its inhibition is 1.5% (active).

**Q.** How did the inhibition turn out when `Cc1[nH]c(=O)c(C#N)cc1-c1ccncc1` was run?
**A.** Its inhibition is 15.5% (active).

**Q.** `CN(C)CCC=C1c2ccccc2CCc2ccccc21` was tested. Which inhibition did it give?
**A.** Its inhibition is 23.9% (active).

**Q.** For `Oc1ccc(/C=C/c2ccc(/C=C/c3ccc(O)cc3)c(Br)c2)cc1`, which inhibition is on record?
**A.** The inhibition was -1.9% (inactive).

**Q.** For `Cc1ccccc1N1C(=O)c2cc(S(N)(=O)=O)c(Cl)cc2NC1C` (centres undefined), which inhibition is on record?
**A.** Its inhibition is 9.2% (active).

**Q.** Which inhibition does the source give for `C#CCN(C)CCCOc1ccc(Cl)cc1Cl` here?
**A.** Its inhibition is 6.1% (active).

**Q.** How did the inhibition turn out when `CCN(CC)CCCC(C)Nc1c2ccc(Cl)cc2nc2ccc(OC)cc12` (centres undefined) was run?
**A.** The inhibition was -13% (inactive).

**Q.** How did the inhibition turn out when `C#CCN1C(C)=C(C(=O)OC)C(c2cccc([N+](=O)[O-])c2)C(C(=O)OCC)=C1C` (centres undefined) was run?
**A.** The inhibition was 7.8% (active).

**Q.** Which inhibition does the source give for `CCCC1O[C@@H]2C[C@H]3[C@@H]4CCC5=CC(=O)C=C[C@]5(C)[C@H]4[C@@H](O)C[C@]3(C)[C@]2(C(=O)CO)O1` (some centres undefined) here?
**A.** Its inhibition is 4.1% (active).

**Q.** `CCN(CC)C(=O)c1ccc(O)c(OC)c1` was tested. Which inhibition did it give?
**A.** Its inhibition is 17.3% (active).

**Q.** `OCCN1CCN(CCCN2c3ccccc3Sc3ccc(C(F)(F)F)cc32)CC1` was tested. Which inhibition did it give?
**A.** The inhibition was 92.8% (active).

**Q.** With `CCCCCCCCCCCCCCC[C@H](O)[C@H](N)CO` as the compound, how does the inhibition read?
**A.** Its inhibition is 18.5% (active).

**Q.** How did the inhibition turn out when `O=C(O)c1cc([N+](=O)[O-])ccc1NCCCc1ccccc1` was run?
**A.** Its inhibition is 84.4% (active).

**Q.** How did the inhibition turn out when `O=C(O)c1cc(=O)cc(C(=O)O)[nH]1` was run?
**A.** Its inhibition is 10.2% (active).

**Q.** For `Cc1cc(O)c2c(c1)C(=O)c1cc(O)cc(O)c1C2=O`, which inhibition is on record?
**A.** The inhibition was 17.7% (active).

**Q.** With `C[C@]12CC[C@@H]3c4ccc(O)cc4C[C@@H](CCCCCCCCCS(=O)CCCC(F)(F)C(F)(F)F)[C@H]3[C@@H]1CC[C@@H]2O` (some centres undefined) as the compound, how does the inhibition read?
**A.** Its inhibition is 22.3% (active).

**Q.** `NCCCCN` was tested. Which inhibition did it give?
**A.** Its inhibition is 14.6% (active).

**Q.** `CNCCC(Oc1ccc(C(F)(F)F)cc1)c1ccccc1` (centres undefined) was tested. Which inhibition did it give?
**A.** The inhibition was -9.7% (inactive).

**Q.** Which inhibition does the source give for `O=[N+]([O-])c1cccc2cn[nH]c12` here?
**A.** The inhibition was 16.8% (active).

**Q.** With `O=c1c(-c2ccc(O)cc2)coc2cc(O)ccc12` as the compound, how does the inhibition read?
**A.** The inhibition was 32.4% (active).

**Q.** Which inhibition does the source give for `COc1ccc(NC(=O)c2ccc(-c3ccc(-c4noc(C)n4)cc3C)cc2)cc1N1CCN(C)CC1` here?
**A.** The inhibition was 3.7% (active).

**Q.** `CC1(C)CCC(NC(=O)[C@@H](N)CCC(=O)O)CC1` was tested. Which inhibition did it give?
**A.** Its inhibition is 8.5% (active).

**Q.** For `CC(CN(C)C)CN1c2ccccc2CCc2ccccc21` (centres undefined), which inhibition is on record?
**A.** Its inhibition is 29.4% (active).

**Q.** With `C#CCn1c(=O)c2c(ncn2C)n(C)c1=O` as the compound, how does the inhibition read?
**A.** The inhibition was 4% (active).

**Q.** Which inhibition does the source give for `CC(C)NCC(O)COc1cccc2ccccc12` (centres undefined) here?
**A.** Its inhibition is 10.3% (active).

**Q.** Which inhibition does the source give for `NC1CCN(c2cccc(Cl)n2)CC1` here?
**A.** The inhibition was 4.2% (active).

**Q.** With `CC(=O)c1ccc(S(=O)(=O)NC(=O)NC2CCCCC2)cc1` as the compound, how does the inhibition read?
**A.** Its inhibition is -1.5% (inactive).

**Q.** How did the inhibition turn out when `NCCCC(N)(C(=O)O)C(F)F` (centres undefined) was run?
**A.** Its inhibition is 4.1% (active).

**Q.** Which inhibition does the source give for `NC(=O)c1cc[n+](CC2=C(C(=O)O)N3C(=O)[C@@H](NC(=O)[C@@H](c4ccccc4)S(=O)(=O)[O-])[C@H]3SC2)cc1` here?
**A.** Its inhibition is 14.6% (active).

**Q.** Which inhibition does the source give for `COc1ccc2c(c1OC)C(=O)O[C@@H]2[C@H]1c2c(cc3c(c2OC)OCO3)CCN1C` here?
**A.** Its inhibition is 14.1% (active).
